Experimental findings from PubChem BioAssay (EPA / NIEHS) are described below.

The term AC50 denotes the midpoint of the concentration-response curve, whichever way the signal moves.

Activity calls are given as the source filed them. The calls were made as follows: active = hit-call score of the fitted dose curve at least 0.9, where 1 is the maximum; inactive = score below 0.9.

Read-out in assay [1]: Matrix Metallopeptidase 1 (MMP1), MMP1 (gene 4312)
As to the kind of experiment: BSK_hDFCGF_MMP1: BioMAP Diversity Plus: hDFCGF Assay for Matrix Metallopeptidase 1 (MMP1) Biomarker Activity (AID 2283064). The conditions noted are these: primary human foreskin fibroblasts; actives raise or lower the signal. Summed up: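 Human foreskin fibroblasts exposed to chemical for 24 h; MMP1 detected by ELISA, with DMSO as baseline for bidirectional fitting.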

Read-out in assay [2]: Vascular cell adhesion molecule 1 (VCAM1), VCAM1 (gene 7412)
Briefly: BSK_hDFCGF_VCAM1: BioMAP Diversity Plus: hDFCGF Assay for Vascular cell adhesion molecule 1 (VCAM1) Biomarker Activity (AID 2283065).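 As to AC50: VCAM-1 protein level quantified by ELISA after 24 h chemical exposure.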 The conditions noted are these: primary human foreskin fibroblasts; actives raise or lower the signal. Summed up: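 ELISA read-out of VCAM-1 on human skin fibroblasts, 24 h post-dose; gain or loss of signal fitted bidirectionally against DMSO baseline.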

Read-out in assay [3]: Plasminogen activator inhibitor-1 (PAI1), SERPINE1 (gene 5054)
Briefly: BSK_hDFCGF_PAI1: BioMAP Diversity Plus: hDFCGF Assay for Plasminogen activator inhibitor-1 (PAI1) Biomarker Activity (AID 2283066). As to conditions: primary human foreskin fibroblasts; actives raise or lower the signal. Summed up:
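ELISA readout of PAI-1 from primary human skin fibroblast cultures, 24 h after compound addition. Gain or loss of signal was fitted bidirectionally against DMSO baseline.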

Read-out in assay [4]: Intercellular Adhesion Molecule 1 (ICAM1), ICAM1 (gene 3383)
Briefly: BSK_KF3CT_ICAM1: BioMAP Diversity Plus: KF3CT Assay for Intercellular Adhesion Molecule 1 (ICAM1) Biomarker Activity (AID 2283067). The conditions noted are these: primary human keratinocytes with fibroblasts; actives raise or lower the signal. Summed up: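 ELISA readout of ICAM-1; KF3CT human skin co-culture (keratinocytes + foreskin fibroblasts), 24 h post-dose; gain/loss fit vs DMSO baseline.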

Read-out in assay [5]: Interferon-gamma inducible Protein 10 (IP10), CXCL10 (gene 3627)
Briefly: BSK_KF3CT_IP10: BioMAP Diversity Plus: KF3CT Assay for Interferon-gamma inducible Protein 10 (IP10) Biomarker Activity (AID 2283068). As to conditions: primary human keratinocytes with fibroblasts; actives raise or lower the signal. In outline: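 KF3CT co-culture (keratinocytes + foreskin fibroblasts), 24 h compound, IP-10 by ELISA; bidirectional fit vs DMSO baseline.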

Assay [6] is described as follows: BSK_KF3CT_SRB: Viability Assessment in the BioMAP Diversity Plus: KF3CT Assay (AID 2283069). As to conditions: primary human keratinocytes with fibroblasts. Summed up: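 Overt cytotoxicity is assessed as total protein by sulforhodamine B staining in parallel human skin co-cultures at 24 h after dosing. DMSO serves as negative control and baseline.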
Read-out in assay [7]: Interleukin-1 alpha (IL1a), IL1A (gene 3552)
Briefly: BSK_KF3CT_IL1a: BioMAP Diversity Plus: KF3CT Assay for Interleukin-1 alpha (IL1a) Biomarker Activity (AID 2283070). The conditions noted are these: primary human keratinocytes with fibroblasts; actives raise or lower the signal. In outline: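 Readout is IL-1a level by ELISA, compared bidirectionally with DMSO as baseline. Cells: human keratinocytes co-cultured with foreskin fibroblasts, harvested 24 h post-dose.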

Read-out in assay [8]: TIMP metallopeptidase inhibitor 2 (TIMP2), TIMP2 (gene 7077)
Briefly: BSK_KF3CT_TIMP2: BioMAP Diversity Plus: KF3CT Assay for TIMP metallopeptidase inhibitor 2 (TIMP2) Biomarker Activity (AID 2283071). As to conditions: primary human keratinocytes with fibroblasts; actives raise or lower the signal. In outline:
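ELISA readout of TIMP-2 in keratinocyte plus foreskin fibroblast co-cultures (human skin primary cells), 24 h post-dose. Gain or loss of signal fitted relative to DMSO.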

Read-out in assay [9]: Transforming growth factor beta 1 (TGFb1), TGFB1 (gene 7040)
Briefly: BSK_KF3CT_TGFb1: BioMAP Diversity Plus: KF3CT Assay for Transforming growth factor beta 1 (TGFb1) Biomarker Activity (AID 2283072). As to conditions: primary human keratinocytes with fibroblasts; actives raise or lower the signal. Summed up:
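Read-out: ELISA for TGF-b1 in keratinocyte/foreskin fibroblast human skin co-culture, 24 h after dosing; bidirectional curve fit vs DMSO baseline; gain or loss of signal scored.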

Read-out in assay [10]: Monokine induced gamma interferon (MIG), CXCL9 (gene 4283)
Briefly: BSK_hDFCGF_MIG: BioMAP Diversity Plus: hDFCGF Assay for Monokine induced gamma interferon (MIG) Biomarker Activity (AID 2283063). As to conditions: primary human foreskin fibroblasts; actives raise or lower the signal. Summed up:
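Fibroblasts (human foreskin, primary) dosed, 24 h, MIG by ELISA; fit bidirectional vs DMSO.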

With `NC(=NCCCCCCN=C(N)/N=C(\N)Nc1ccc(Cl)cc1)/N=C(\N)Nc1ccc(Cl)cc1`, the AC50 in assay [1] was 7.45 µM (active); in [2] it was 5.46 µM (active); in assay [3], 3.67 µM (active); in assay [4] it was 7.53 µM (active); in [5], 6.16 µM (active); in [6], 4.79 µM (active). The half-maximal activity concentration (AC50) was 4.32 µM (active) in assay [7], 5.01 µM (active) in assay [8] and 2.35 µM (active) in assay [9].

Take `CCCCCCCCCCCCCCC`: the outcome in assay [10], in assay [1], in assay [2], in [3], in assay [4] and in [5] was inactive. Moreover, the outcome in assay [6], in assay [7], in [8] and in assay [9] was inactive.

Regarding `COCN(COC)c1nc(N(COC)COC)nc(N(COC)COC)n1`, the result in assay [10], in [1], in assay [2], in assay [3], in assay [4] and in assay [5] was inactive. For the same compound, the result in assay [6], in [7], in [8] and in [9] was inactive.

As for `CCCCc1oc2ccccc2c1C(=O)c1cc(I)c(OCCN(CC)CC)c(I)c1`, the AC50 is 10.2 µM (active) in assay [10]; 9.45 µM (active) in [1]; 8.94 µM (active) in assay [2]; 4.81 µM (active) in assay [3]; 22.8 µM (active) in [4]; 8.36 µM (active) in [5]. Further, the concentration at half-maximal activity (AC50) in assay [6] was 9.02 µM (active); in [7], 9.69 µM (active); in assay [8] it was 8.7 µM (active); in assay [9] it was 5.6 µM (active).

Turning to `Cc1[nH]nc2c1N=C(c1ccccc1Cl)c1cc([N+](=O)[O-])ccc1N2`, the half-maximal activity concentration (AC50) in [10] is 31.1 µM (active); in assay [1], 2.47 µM (active); in assay [3], 5.16 µM (active). In addition, the outcome in assay [2], in assay [4], in assay [5], in [6], in [7] and in assay [8] was inactive. Moreover, in assay [9], the result was inactive.

`Cc1ccc(N=Nc2c(O)ccc3ccccc23)c(C)c1`: the result in assay [10], in [1], in [3], in assay [4], in assay [5] and in assay [6] was inactive. In addition, the outcome in assay [7] and in assay [9] was inactive. Besides, the results for the AC50 in assay [2] and in assay [8] were 5.25 µM (active) and 4.11 µM (active), respectively.

`Oc1cc2ccccc2cc1O`: the outcome in assay [10], in assay [1], in [2], in assay [3], in [4] and in assay [5] was inactive. The result in [6], in assay [7], in assay [8] and in assay [9] was inactive.

For the compound `COc1cc(OC)nc(NC(=O)NS(=O)(=O)Nc2ccccc2C(=O)N(C)C)n1`, the outcome in [10], in assay [1], in [2], in [3], in [4] and in [5] was inactive. The result in [6], in [7], in [8] and in assay [9] was inactive.

As to `CCCCC(CC)C(=O)O` (stereo not drawn), the outcome in assay [10], in assay [1], in [2], in [3], in assay [4] and in [5] was inactive. Also, the outcome in assay [6], in assay [7], in assay [8] and in assay [9] was inactive.

On to `N=C(N)c1ccc(OCCCCCOc2ccc(C(=N)N)cc2)cc1`, for which the result in [10], in assay [4], in assay [5], in assay [6], in [7] and in assay [8] was inactive. Moreover, the outcome in assay [9] was inactive. Moreover, the AC50 was 28.1 µM (active) in assay [2] and 28.5 µM (active) in assay [3].

With `OCC(CO)(CBr)CBr`, the result in assay [10], in [1], in assay [2], in [3], in assay [4] and in assay [5] was inactive. The result in [6], in assay [7], in assay [8] and in [9] was inactive.

In the case of `CCCCCCCCCCCCCCCCCC[N+](C)(C)Cc1ccccc1`, the AC50 was 1.86 µM (active) in assay [10]; 3.93 µM (active) in [1]; 0.715 µM (active) in assay [2]; 0.636 µM (active) in [3]; 5.58 µM (active) in [4]; 2.54 µM (active) in assay [5]. Moreover, the concentration at half-maximal activity (AC50) in assay [6] was 2.62 µM (active); in [7], 4.24 µM (active); in assay [8], 3.25 µM (active). Also, the outcome in assay [9] was inactive.

As for `O=C(CCCN1CCC(O)(c2ccc(Cl)cc2)CC1)c1ccc(F)cc1`, the result in assay [10], in assay [1], in assay [2], in assay [3], in assay [4] and in assay [5] was inactive. For the same compound, the result in assay [6], in [7], in assay [8] and in [9] was inactive.

Take `COc1cccc(O)c1`: the outcome in assay [10], in [1], in assay [2], in [3], in assay [4] and in [5] was inactive. In addition, the outcome in assay [6], in [7], in [8] and in [9] was inactive.

With `CCOC(=O)CN[C@@H](C(=O)N1CC[C@H]1C(=O)NCc1ccc(/C(N)=N/O)cc1)C1CCCCC1`, the outcome in assay [10], in assay [1], in assay [2], in [3], in [4] and in assay [5] was inactive. In addition, the result in assay [6], in [7], in assay [8] and in assay [9] was inactive.

In the case of `CCCCCCCCCCCCOS(=O)(=O)O`, the AC50 is 27.7 µM (active) in [10]; 32.7 µM (active) in assay [1]; 29.3 µM (active) in [2]; 33.6 µM (active) in assay [3]; 33.4 µM (active) in assay [5]; 33.7 µM (active) in assay [6]. Besides, the AC50 in [7] is 20 µM (active); in assay [8], 29.3 µM (active); in assay [9], 33.4 µM (active). Besides, the result in assay [4] was inactive.

In the case of `CC[N+](CC)(CC)Cc1ccccc1`, the outcome in assay [10], in [1], in assay [2], in [3], in [4] and in [5] was inactive. In addition, the result in assay [6], in assay [7], in assay [8] and in assay [9] was inactive.

For the compound `CS(=O)(=O)c1ccc([C@@H](CC2CCCC2)C(=O)Nc2cnccn2)cc1Cl`, the result in [10], in assay [1], in assay [2], in [4], in assay [5] and in [6] was inactive. Also, the outcome in [7], in [8] and in assay [9] was inactive. The AC50 in [3] is 20 µM (active).

Turning to `CN(C)c1ccc(C(=C2C=CC(=[N+](C)C)C=C2)c2ccccc2)cc1`, the AC50 in [10] is 0.0509 µM (active); in assay [1] it was 0.765 µM (active); in assay [2] it was 0.0134 µM (active); in assay [3] it was 0.0185 µM (active); in assay [4] it was 0.516 µM (active); in assay [5], 0.39 µM (active). The half-maximal activity concentration (AC50) in [6] was 0.318 µM (active); in assay [7] it was 0.359 µM (active); in assay [8], 0.795 µM (active); in assay [9], 0.194 µM (active).

For the compound `CCC(C)c1ccccc1O` (stereo not drawn), the outcome in assay [10], in [1], in assay [2], in [3], in [4] and in assay [5] was inactive. Besides, the outcome in assay [6], in assay [7], in assay [8] and in [9] was inactive.

In the case of `C=COC(=O)C(C)(C)CCCCCC`, the AC50 is 35 µM (active) in assay [10]; 3.97 µM (active) in assay [1]; 30.2 µM (active) in [2]; 30.3 µM (active) in assay [3]; 37.2 µM (active) in assay [4]; 34.7 µM (active) in [5]. Also, the concentration at half-maximal activity (AC50) in assay [6] is 34.4 µM (active); in assay [7], 30.9 µM (active); in [8] it was 27.6 µM (active). In [9], the outcome was inactive.

Turning to `O=C(c1ccccc1)c1ccccc1`, the outcome in [10], in assay [1], in assay [2], in [3], in assay [4] and in assay [5] was inactive. Moreover, the result in assay [6], in assay [7], in [8] and in assay [9] was inactive.

As for `CC(=O)Nc1ccc(O)cc1`, the outcome in assay [10], in assay [1], in assay [2], in assay [3], in assay [4] and in [5] was inactive. Also, the outcome in assay [6], in assay [7], in assay [8] and in assay [9] was inactive.
